# The list is not random: actives were taken first. Their share in the collection is about 1.7%.
# GLP1R cytotox: qHTS of GLP-1 Receptor Inverse Agonists: Cytotox Screen | HEK293 cAMP-luciferase reporter cells, luminescence, 24 h | Potency, µM (highest dose often 38.3 µM), for the others: top-dose activity change, negative = inhibition, hits mostly inhibitors | 0.13% of 410,000 active;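 further: loss of luciferase light is scored as toxicity; potency means the concentration at half of the fitted maximal effect; on the % scale 0 is the no-effect control and ±100 the full control effect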
#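 Compound-treated cells are incubated 24 hr at 37 deg C under 5% CO2 after a 12 hour attachment period, then luciferase detection reagent is added and luminescence is measured following 12 min at room temperature; lowered signal indicates toxicity.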
# GLP1R ag: qHTS of GLP-1 Receptor Agonists; Potency, µM (top dose mostly 45.6 µM), inactives show at the top dose activation, most hits filed as activators; 0.007% of 380,000 active; AID 624172, 2012; Glucagon-like peptide 1 receptor (Homo sapiens), P43220; HEK293 GLP-1R CRE-luciferase, luminescence, 4-6 h; cells express a hypersensitive GLP-1R form; further: potency means the concentration at half of the fitted maximal effect; % of control where 0% means no effect
# mIDH1 inhibitor: qHTS for Inhibitors of mutant isocitrate dehydrogenase 1 (IDH1): qHTS | IDH1-R132H enzyme, NADPH consumption, diaphorase/resazurin fluorescence | Potency, µM (top dose mostly 76.6 µM), for inactives: at the highest dose activity change, negative = inhibition, actives largely listed as inhibitors | 0.093% of 390,000 active | AID 602179, 2012; further: potency means the concentration at half of the fitted maximal effect; on the % scale 0 is the no-effect control and ±100 the full control effect; nearly all actives have a fitted effect of over 65% in size
#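 IDH1-R132H (0.5 ug/mL dispensed) in pH 7.5 Tris buffer was preincubated 30 min with compound, then given a substrate mix of 0.016 mM NADPH and 2 mM alpha-KG for 80 min at room temperature; remaining NADPH was read by diaphorase/resazurin fluorescence.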
# GLP-1R inv ag: qHTS of GLP-1 Receptor Inverse Agonists (Inhibition Mode). Glucagon-like peptide 1 receptor (Homo sapiens), P43220. HEK293 GLP-1R CRE-luciferase, luminescence, 24 h; GLP-1R form is constitutively active. Potency, µM (titrated, usually from 38.3 µM), inactives show top-dose activity change, negative = inhibition, usual class: inhibitors. 1.6% of 410,000 active. AID 624417, 2012; further: potency means the concentration at half of the fitted maximal effect; on the % scale 0 is the no-effect control and ±100 the full control effect; nearly all actives have a fitted effect of over 55% in size
#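 Assay principle: reduced luminescence from a cAMP-responsive reporter in HEK293 cells co-expressing a constitutively active GLP-1R. Conditions: 24 hr compound incubation, 37 deg C, 5% CO2.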
# LDHA block: qHTS assay for inhibitors of human lactate dehydrogenase; 0.15% of 480,000 active; activity change, % (values are at about 110 or 230 µM); purified LDHA, NADH/diaphorase-resazurin fluorescence; hits give low values; in the data active means activity change below about -30%; inconclusive means mostly about -25% to -30%;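 further: plate controls were DMSO wells for no effect and wells without enzyme for full effect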
#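 Remaining NADH was detected by diaphorase (0.133 mg/mL) converting 37 µM resazurin to fluorescent resorufin, read at 0 and 20 minutes. The preceding 5-minute room-temperature reaction used 2 nM LDHA, 0.2 mM sodium pyruvate and 0.06 mM NADH at pH 7.4.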
# PTHR1 ag: qHTS for PTHR1 Agonists: Primary Screen | Parathyroid hormone/parathyroid hormone-related peptide receptor (Homo sapiens), Q03431 | HEK293 GP2 PTHR1 cells, GloSensor cAMP luminescence, 1 h | Potency, µM (doses to about 115 µM), for inactives: at the highest dose activation, usual class: activators | 0.075% of 410,000 active | AID 743266, 2014; further: potency means the concentration at half of the fitted maximal effect; nearly all actives have a fitted effect of over 55% in size
# Target sequence (Q03431 whole entry, looked up): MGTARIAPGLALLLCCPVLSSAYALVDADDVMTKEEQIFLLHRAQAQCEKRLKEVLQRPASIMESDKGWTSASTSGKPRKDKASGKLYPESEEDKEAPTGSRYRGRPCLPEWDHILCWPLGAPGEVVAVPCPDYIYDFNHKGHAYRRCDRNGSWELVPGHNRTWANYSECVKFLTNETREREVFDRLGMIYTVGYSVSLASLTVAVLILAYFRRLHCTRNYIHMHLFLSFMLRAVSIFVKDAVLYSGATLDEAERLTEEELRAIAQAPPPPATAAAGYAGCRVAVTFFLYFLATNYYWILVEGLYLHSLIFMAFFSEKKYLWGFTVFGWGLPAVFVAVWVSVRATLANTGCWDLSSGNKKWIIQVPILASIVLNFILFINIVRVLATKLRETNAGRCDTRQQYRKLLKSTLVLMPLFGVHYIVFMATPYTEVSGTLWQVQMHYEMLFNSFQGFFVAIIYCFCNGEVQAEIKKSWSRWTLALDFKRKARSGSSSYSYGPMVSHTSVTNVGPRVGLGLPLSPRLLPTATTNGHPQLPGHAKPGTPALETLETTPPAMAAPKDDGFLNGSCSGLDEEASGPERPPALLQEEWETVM
#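 HEK-293-derived GP2 cells expressing PTHR1 and a GloSensor cAMP reporter, 3,000/well, plated overnight, given luciferin plus IBMX (each 0.5 mM as added) for 1 h at 37 °C, then compound for 1 h at 37 °C. Luminescence was read after 15 min at room temperature.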
# Numbers without * were called inactive; i = inactive; u = inconclusive; x = no result shown; [ ] = another dose, or the depositor's remark. Unless noted, the call rests on the fitted dose curve; in most records, active means well fitted curve in the direction sought with a large enough effect; inconclusive means small, poorly fitted or top-dose-only effect, or another doubt; inactive means no such curve, though single readings can be large; an effect the other way counts as inactive or inconclusive.
SMILES,GLP1R cytotox,GLP1R ag,mIDH1 inhibitor,GLP-1R inv ag,LDHA block,PTHR1 ag
CC(C)(C)C(=O)NCCc1nc2ccccc2n1CCCCOc1ccc(Cl)cc1,-21.0%,x,1.6%,10µM*,3.2,-38.2%
O=C(Nc1nc2ccccc2[nH]1)c1ccc[n+]([O-])c1,x,x,x,x,10.2,x
CCOC(=O)C1=C(NC(=S)NC(=O)c2ccccc2)c2ccccc2CC1(C)CC (stereo unspecified),11.2µM*,-2.5%,-0.8%,5.01µM*,-1.4,-1.0%
COc1ccc(OC)c(-c2nnc3n2N=C(c2ccc(OC)c(OC)c2)CS3)c1,x,2.24µM*,x,x,0.1,6.2%
Cc1cccc(NC(=S)N/N=C/c2cccc(O)c2)c1C,u,3.5%,0.0%,7.94µM*,-1.6,-10.3%
CN(C)CC/C=C1\c2cc(Cl)ccc2Sc2cc(F)c(F)cc21,-10.6%,9.3%,19.0%,u,0.1,i
CC(C(=O)O)c1ccc(N2Cc3ccccc3C2=O)cc1 (stereo unspecified),2.3%,-10.6%,-4.2%,6.31µM*,-4.9,-55.9%
Cc1ccc(C)c(S(=O)(=O)Nc2ccc3nc(C)sc3c2)c1,x,x,x,x,16.9,x
CCN1CCN(S(=O)(=O)c2ccc(Cl)c(C(=O)Nc3ccccc3N3CCCC3)c2)CC1,3.4%,-1.0%,-6.3%,u,-1.4,i
Cc1cc(C(=O)CSc2nnc(Nc3ccccc3F)s2)c(C)n1C,x,x,x,x,4.8,x
Cn1c2ccccc2c(=O)c2ccc(C#CC3(O)CCCCC3)cc21,125.0%,-9.9%,1.6%,7.94µM*,3.6,-2.6%
Cc1cc(C)c(S(C)(=O)=O)c(Oc2ccc(C(C)(C)C)cc2)n1,9.3%,4.3%,6.7%,11.2µM*,1.1,-28.4%
Cc1cnc2c(S(=O)(=O)NCC3CCN(C4CC4)C3)cccc2c1 (stereo unspecified),x,x,x,x,-1.0,x
CN1CCN(C(=O)c2ccc(CSc3ccc(Cl)cc3)cc2)CC1,20.3%,-2.4%,-0.7%,5.62µM*,-1.5,-32.8%
OCC1(Cc2ccccc2F)CCCN(Cc2c(F)ccc(F)c2F)C1 (stereo unspecified),13.3%,5.5%,-6.6%,11.2µM*,-6.8,-28.2%
CCc1nnc(SCC(=O)N2CCc3ccccc32)n1CC,10.6%,0.4%,15.9%,8.6%,-3.9,i
Cc1ccc(NC(=O)C2(c3ccccc3)CCCC2)nc1,-7.5%,0.2%,-3.7%,3.55µM*,-0.6,i
CCOc1ccccc1C(=O)Nc1ccccc1C(C)CC (stereo unspecified),x,x,x,x,5.3,x
O=C(Nc1ccc2c(c1)OCCO2)c1ccccc1,0.0%,0.8%,11.5%,u,-6.2,-23.8%
Cc1cc(O)c(/C=N/Nc2ccc(F)cc2)c(=O)o1,u,3.7%,-14.4%,1.78µM*,13.8,i
CC1=NN(C(=O)c2ccccc2Cl)C(O)(c2ccccc2)C1 (stereo unspecified),-13.8%,0.5%,-10.0%,u,-9.5,i
OC(c1ccc2ccccc2c1)c1ncc(-c2ccc(C(F)(F)F)cc2)[nH]1 (stereo unspecified),-22.4%,-1.5%,x,10µM*,-7.5,-33.4%
COc1ccccc1N1CCN(C(=O)C(F)F)CC1,10.3%,-10.7%,-2.5%,8.6%,0.1,-10.2%[57.5 µM]
Cc1cccc(Nc2nc(Nc3cccc(C)c3)nc(N3CCOCC3)n2)c1,1.3%,x,-14.9%,4.47µM*,-6.8,-0.8%
O=C(C1CCCCC1)N(Cc1cccnc1)c1nc2c(F)cccc2s1,-4.3%,x,-29.6%,8.91µM*,1.3,u

# From PubChem
